Activity calls are given as the source filed them. Calls come from the whole dose curve; as a rule, active = well fitted curve in the direction sought with a large enough effect; inactive = no such curve, though single readings can be large or run the other way.
Assay: qHTS Assay for Agonists of the Relaxin Receptor RXFP1: V1B SAR
Conditions: HEK293 V1B cells, cAMP TR-FRET, 30 min; series mostly up to 78.1 µM; activation: at the top concentration
Excerpt: The relaxin hormone is involved in the variety of biological functions in normal tissues and diseases. The role of relaxin is well-established in female reproduction and parturition, mammary gland and endometrial development, maintenance of myometrial quiescence during pregnancy. Relaxin signaling through its G protein-coupled receptor (GPCR) RXFP1 results in ECM remodeling through regulation of collagen deposition, cell invasiveness, proliferation and overall tissue homeostasis. […] Recombinant human relaxin (rhRlx) is currently being tested in clinical trials as a protective agent in congestive heart failure, in treating severe preeclampsia, and as an anti-fibrotic agent in systemic sclerosis. Upon relaxin binding RXFP1 activation leads to the activation of adenylate cyclase (AC) via Gs. cAMP will activate PKA, which phosphorylates many signaling proteins. Thus, detection of cAMP increase is an easy and reliable indication of relaxin receptor activation. To screen for agonists of the relaxin receptor, a HEK293T cell line stably transfected with RXFP1 was used. RXFP1 activation was assayed by changes in cAMP levels as detected with a time-resolved fluorescence energy transfer (TR-FRET) cAMP detection kit. This assay measures activation of a cell expressing V1B, another GPCR targeted by relaxin, to determine the selectivity of compounds for RXFP1. NIH Chemical Genomics Center [NCGC] NIH Molecular Libraries Probe Production Centers Network [MLPCN] MLPCN Grant: R03 MH085705-01A1 Assay Submitter (PI): Alexander Agoulnik
This is a cell-based assay for cAMP second messenger response to screen for agonists of the RXFP2 receptor. The assay was conducted in the presence of a PDE4 inhibitor (Ro 20174). The cells were lysed and the cAMP levels were measured with a TR-FRET cAMP kit. Presence of cAMP in the cell lysate disrupts binding between the cryptate-labeled anti-cAMP and d2-labeled cAMP pair, leading to a decrease in the TR-FRET signal. Data were normalized to the controls for basal activity (buffer only) and 100% activity (29 nM porcine relaxin). The EC50 values were determined from concentration-response data modeled with the standard Hill equation 1536-well assay protocol for the HEK293 V1B cAMP assay: (1) Add 3 ul HEK293 RXFP2 cell culture. 2000 cells/well in DMEM/F12, 10% FBS, 1x Pen/Strep (dispensed offline with MultiDrop Combi). (2) Incubate 16-24 hr at 37C, 5% CO2. (3) Add 1 ul 400uM Ro20174 in DPBS, 0.05% BSA, 0.005% Tween 20. (3) Add 23 nl compounds in DMSO solution. Final concentration was 0.5 - 58 uM. (4) Incubate 30 min at 37C, 5% CO2. (5) Add 1 ul cAMP-d2 in lysis buffer (HTRF cAMP HiRange kit, CisBio). (6) Add 1 ul anti-cAMP antibody-cryptate in lysis buffer (HTRF cAMP HiRange kit, CisBio). (7) Incubate 30 min at room temperature. (6) Detect the assay plate in a ViewLux plate reader (PerkinElmer) with Ex=320 nm, Em1=615 nm and Em2=665 nm. Keywords: relaxin, RXFP1, RXFP2, G-protein coupled receptor, cAMP, agonist, high throughput screening, MLSMR, MLSCN, NIH Roadmap, qHTS and NCGC

activation, inactive:
CCOc1ccccc1C(=O)Nc1ncccc1C(=O)Nc1cccc(S(=O)(=O)C(F)(F)F)c1 2.36%, COc1ccccc1C(=O)Nc1ccccc1C(=O)Nc1cccc(SC(F)(F)F)c1 -3.98%, O=C(NCc1cccc(C(F)(F)F)c1)c1ccccc1NC(=O)C1CCCCC1 -0.791%, CCSc1ccccc1C(=O)Nc1ccccc1C(=O)Nc1cccc(S(=O)(=O)C(F)(F)F)c1 -1.43%, CCOc1ccccc1C(=O)Nc1ccncc1C(=O)Nc1cccc(S(=O)(=O)C(F)(F)F)c1 4.28%, O=C(Nc1cccc([N+](=O)[O-])c1)c1ccccc1NC(=O)C1CCCCC1 1.46%, COc1ccccc1CNc1ccccc1C(=O)Nc1cccc(C(F)(F)F)c1 1.52%, CC(C)Oc1ccccc1C(=O)Nc1ccccc1C(=O)Nc1cccc(C(F)(F)F)c1 -5.45%, O=C(Cc1ccccc1)Nc1ccccc1C(=O)Nc1cccc(C(F)(F)F)c1 -1.24%, O=C(Nc1cccc(F)c1)c1ccccc1NC(=O)C1CCCCC1 -4.78%, COc1cccc(OC)c1C(=O)Nc1ccccc1C(=O)Nc1cccc(C(F)(F)F)c1 -1.17%, O=C(Nc1cccc(C(F)(F)F)c1)c1ccccc1NC(=O)c1ccccc1OC(F)(F)F 2.56%, O=C(Nc1cccc(C(F)(F)F)c1)c1ccccc1NC(=O)C1CC1 8.37%, CCOc1ccccc1C(=O)Nc1ccccc1C(=O)Nc1cccc(C(F)(F)F)c1 7.36%, COc1ccccc1Nc1ccccc1C(=O)Nc1cccc(C(F)(F)F)c1 -2.38%, O=C(Nc1cccc(-c2ccccc2)c1)c1ccccc1NC(=O)C1CCCCC1 -3.61%, O=C(NCc1ccco1)c1ccccc1NC(=O)c1ccccc1NC(=O)C1CCCCC1 5.67%, CSc1cccc(NC(=O)c2ccccc2NC(=O)C2CCCCC2)c1 3.22%, O=C(Nc1ccccc1C(=O)Nc1cccc(C(F)(F)F)c1)c1ccccc1 66.3%, CCOc1ccccc1C(=O)Nc1ccccc1C(=O)Nc1cccc(S(=O)(=O)C(F)(F)F)c1 -0.766%, O=C(Nc1ccc(C(F)(F)F)cc1)c1ccccc1NC(=O)C1CCCCC1 2.37%, O=C(Nc1ccccc1C(=O)Nc1cccc(C(F)(F)F)c1)c1ccccc1Cl 3.73%, CCOc1ccccc1S(=O)(=O)Nc1ccccc1C(=O)Nc1cccc(S(=O)(=O)C(F)(F)F)c1 4.37%, O=C(Nc1cccc(C(F)(F)F)c1)c1ccccc1NC(=O)C1CCCCCC1 3.2%, O=C(Nc1ccccc1C(=O)Nc1cccc(C(F)(F)F)c1)c1cccnc1 -5.19%, CCC(CC)C(=O)Nc1ccccc1C(=O)Nc1cccc(C(F)(F)F)c1 1.55%, O=C(Nc1cccc(-c2ccccc2C(F)(F)F)c1)c1ccccc1NC(=O)C1CCCCC1 3.89%, O=C(Nc1cccc(C(F)(F)F)c1)c1ccccc1NC(=O)C1CCCC1 -3.74%, COc1ccc(C(=O)Nc2ccccc2C(=O)Nc2cccc(C(F)(F)F)c2)cc1 3.66%, COc1cccc(C(=O)Nc2ccccc2C(=O)Nc2cccc(C(F)(F)F)c2)c1 1.57%, COc1ccccc1-c1ccccc1C(=O)Nc1cccc(C(F)(F)F)c1 3.5%, CCOc1ccccc1C(=O)Nc1sccc1C(=O)Nc1cccc(S(=O)(=O)C(F)(F)F)c1 12.3%, CC(C)(C)c1cccc(NC(=O)c2ccccc2NC(=O)C2CCCCC2)c1 -3.36%, COc1ccccc1C(=O)Nc1ccc(C(=O)Nc2cccc(C(F)(F)F)c2)cc1 -3.39%, CCOc1ccccc1-c1nc2c(C(=O)Nc3cccc(S(=O)(=O)C(F)(F)F)c3)cccc2[nH]1 5.06%, Cc1ccc(NC(=O)c2ccccc2NC(=O)C2CCCCC2)cc1 0.657%, COc1ccccc1C(=O)Nc1ccccc1C(=O)N(C)c1cccc(C(F)(F)F)c1 -3.58%, CCCCOc1ccccc1C(=O)Nc1ccccc1C(=O)Nc1cccc(S(=O)(=O)C(F)(F)F)c1 -0.668%, CCOc1ccccc1C(=O)Nc1cccnc1C(=O)Nc1cccc(S(=O)(=O)C(F)(F)F)c1 -5.24%, Cc1ccccc1C(=O)Nc1ccccc1C(=O)Nc1cccc(C(F)(F)F)c1 -2.4%
